# Hits are enriched below; roughly 2.6% of the tested compounds scored in any of these assays.
# Cruzain noTriton: cruzain (T. cruzi) inhibition without detergent; purified cruzain, Z-FR-AMC fluorescence, no detergent; 200,000 tested, 2.3% active; AID 1476; P25779; Potency, µM, for the others: max response, negative = inhibition, most hits filed as inhibitors;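 further: plate controls were enzyme without inhibitor for no effect and buffer without enzyme for full effect; nearly all actives have a fitted effect of over 40% in size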
# Target sequence (P25779 123-467 limits assumed): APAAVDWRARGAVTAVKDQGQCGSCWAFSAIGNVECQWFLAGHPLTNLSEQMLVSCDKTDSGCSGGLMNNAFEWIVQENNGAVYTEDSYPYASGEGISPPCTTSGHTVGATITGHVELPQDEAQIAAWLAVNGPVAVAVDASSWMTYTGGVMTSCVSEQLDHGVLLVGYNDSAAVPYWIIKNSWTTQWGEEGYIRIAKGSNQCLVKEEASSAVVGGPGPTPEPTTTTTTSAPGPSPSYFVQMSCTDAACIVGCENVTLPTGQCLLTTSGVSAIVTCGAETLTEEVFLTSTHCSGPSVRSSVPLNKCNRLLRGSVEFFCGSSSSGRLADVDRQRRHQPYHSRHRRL
#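 Purified cruzain at 1.5 nM, pre-incubated 15 min with compound at room temperature in 100 mM sodium acetate pH 5.5, 5 mM DTT, 0.00005% Triton X-100. Reaction started with 2 uM Z-FR-AMC; AMC fluorescence increase over 60 s gives rate.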
# Cruzain inh Det: inhibitors of Trypanosoma cruzi cruzain with detergent; P25779; purified cruzain, Z-FR-AMC fluorescence, 0.01% Triton; Potency, µM, without a hit: max response, negative = inhibition, usual class: inhibitors; 200,000 tested, 0.43% active; AID 1478;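 further: plate controls were neutral wells for no effect and buffer without enzyme for full effect; nearly all actives have a fitted effect of over 40% in size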
#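 Sodium acetate buffer (100 mM, pH 5.5) containing 5 mM DTT and 0.01% Triton X-100 hosted 1.5 nM cruzain and test compound for 15 min at room temperature. Cleavage of 2 uM Z-FR-AMC was then tracked by fluorescence.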
# Numbers without * were called inactive; ? = inconclusive. The call rests on the fitted dose curve; in most records, active means well fitted curve in the direction sought with a large enough effect; inconclusive means small, poorly fitted or top-dose-only effect, or another doubt; inactive means no such curve, though single readings can be large; an effect the other way counts as inactive or inconclusive. Potency means the concentration at half of the fitted maximal effect.
SMILES,Cruzain noTriton,Cruzain inh Det
Cc1oc2c(c(C)cc3oc(=O)c(CC(=O)NCc4ccc(F)cc4)c(C)c32)c1C,-3%,1%
COc1ccc(OCc2nc3c4c(-c5ccc(OC)cc5)c(-c5ccc(OC)cc5)oc4ncn3n2)cc1,-7%,-1%
C/C(=N/NC(=O)c1ccc(Cl)s1)c1ccc(NC(=O)COc2ccc(Cl)cc2)cc1,20µM*,-5%
CCOC(=O)c1c(C)[nH]c(C)c1S(=O)(=O)N1CCN(c2ccccc2OC)CC1,10%,-2%
Cc1cc(C)n(-c2ccc(C(=O)OCn3nnc4ccccc4c3=O)cc2)n1,12%,2%
Cc1ccc(C2=CC(c3cccs3)n3nnnc3N2)cc1 (configuration not stated),16µM*,5%
COC(=O)c1ccccc1NC(=O)c1ccc(COc2ccccc2)o1,-17%,-12%
O=C(CSc1ncc2c(n1)-c1cc(Cl)ccc1N(Cc1ccccc1)S2(=O)=O)NCCc1ccccc1,6%,3%
Cc1ccc(NC(=O)/C(=C\c2ccc([N+](=O)[O-])cc2)NC(=O)c2ccccc2)cc1,5%,-1%
Cc1ccc(CSc2nc(=O)c3c(C)cc(C)nc3n2C2CC2)cc1,2%,-2%
O=C1CSC(c2cn(-c3ccccc3)nc2-c2cc3ccccc3o2)N1Cc1ccccc1 (configuration not stated),?,4%
O=S(=O)(c1ccc2[nH]c3c(c2c1)CCCCC3)N1CCN(c2ccccc2)CC1,25µM*,-3%
CC(C)c1ccc(NC(=O)Cn2cc(S(=O)(=O)N3CCN(c4ccccc4F)CC3)c3ccccc3c2=O)cc1,7.9µM*,-2%
Nc1nnnn1/N=C/c1ccccc1OCc1ccc(Cl)cc1,-28%,-5%
Cc1ccc(NC(=O)C2CCCN2S(=O)(=O)c2cccc3nsnc23)cc1Cl (configuration not stated),-1%,0%
Nc1nnc(SCC(=O)NCCOc2ccccc2)s1,?,28µM*
Cc1cccc(Nc2nnc(SCC(=O)Nc3cccc(S(=O)(=O)N4CCCCC4)c3)s2)c1,13µM*,-3%
CCOC(=O)c1c(-c2ccccc2)oc2cc(Br)c(OCc3ccccc3)cc12,3%,0%
Cc1ccc(OCC(=O)Nc2ccc(O)c(-c3nc4ccccc4o3)c2)cc1,4µM*,-2%
Cc1ccc(Nc2nc(-c3ccc(S(=O)(=O)N4CCCC4)cc3)cs2)cc1C,13µM*,4%
COc1cc(OC)c2c(-c3cccc(-c4cccc(C)c4)c3)cc(=O)oc2c1,10µM*,0%
O=C(COc1ccc(Cl)cc1)Nc1nc(-c2ccc(S(=O)(=O)N3CCOCC3)cc2)cs1,?,-2%
Cc1ccc(NC(=O)CSc2nc3nc(C)c(Cc4ccccc4)c(C)n3n2)cc1,4%,0%
Cc1no[n+]([O-])c1COc1ccc(/C=C2\NC(=S)NC2=O)cc1,32µM*,-7%
Cc1ccc(-n2c(SCc3ccccc3F)nc3[nH]ncc3c2=O)cc1Cl,?,-7%
SMILES,Cruzain noTriton,Cruzain inh Det
COC(=O)c1c(NC(=O)COc2ccc(Cl)cc2)sc(C)c1C,-4%,-3%
Cc1ccccc1OCCn1c(CCNC(=O)C(C)(C)C)nc2ccccc21,?,-3%
CCOc1cccc2cc(-c3nc4sc5c(c4c(=O)[nH]3)CCC(C)C5)c(=O)oc12 (configuration not stated),4%,-1%
Cc1ccc(C(=O)N/N=C/c2cc(C)n(-c3ccc(Br)cc3)c2C)cc1[N+](=O)[O-],20µM*,2%
CCOc1ccc(S(=O)(=O)NCCC(=O)OCN2C(=O)c3ccccc3C2=O)cc1,-8%,-7%
CCc1ccccc1NC(=O)CN1C(=O)C2CCCN2c2ncc(Cl)cc21 (configuration not stated),-3%,2%
Cc1cccc(-n2c(-c3ccccc3)cn3c4c(=O)[nH]c(=O)n(C)c4nc23)c1,5%,0%
O=[N+]([O-])c1ccc(S(=O)(=O)NCc2nc3cccnc3n2Cc2ccccc2Cl)cc1,-10%,-2%
O=C(Nc1ccc(-c2nc3ccc(NC(=O)c4cccs4)cc3[nH]2)cc1)c1cccs1,25µM*,11µM*
CC(Sc1nnc(NCc2ccccc2)s1)C(=O)Nc1ccc2c(c1)C(=O)c1ccccc1C2=O (configuration not stated),32µM*,-9%
CCOC(=O)c1cccc(NC(=O)/C=C/c2ccc3c(c2)OCO3)c1,-11%,-8%
CCN(CC)S(=O)(=O)c1ccc(OC)c(NC(=O)c2cc([N+](=O)[O-])ccc2Cl)c1,-1%,2%
CCCCOC(=O)c1ccc(-n2nnc3c(sc4nc(C)cc(C)c43)c2=O)cc1,11%,3%
O=S(=O)(c1ccc2c(c1)nc1n2CCC1)N1CCOCC1,-8%,-2%
CCOC(=O)c1c(NC(=O)C(=O)N/N=C(\C)c2ccc(OC)cc2)sc2c1CCCCC2,-1%,-5%
O=C1/C(=C\c2ccccc2)CCc2c1[nH]c1ccccc21,?,-1%
CC(=O)Nc1ccc2c(c1)C(=Nc1ccc(C(=O)O)cc1)c1ccccc1-2,1%,0%
COc1ccc(OC)c(CCNC(=O)CCCn2c(=O)c3cccn3c3ccccc32)c1,5%,-5%
Cc1ccc(CNC(=O)C(=O)NCC(c2cccs2)S(=O)(=O)c2ccccc2)cc1 (configuration not stated),-13%,0%
O=S(=O)(c1ccccc1)c1nc(-c2ccccc2F)oc1N1CCOCC1,0%,-3%
COC(=O)c1cccc(Cn2c(Cl)c(/C=N/Nc3ccccc3C)sc2=O)c1,13µM*,-9%
COc1cccc(/C=C/c2nc(C#N)c(NCCc3ccccc3)o2)c1,30%,-9%
Cc1cc2n(n1)CCC(=O)N2Cc1ccc(C(=O)Nc2cc(Cl)ccc2C)cc1,?,-4%
COc1cccc(/C=N/NC(N)=S)c1OCc1cccc(Cl)c1,5µM*,-24%
CCOc1ccc(C(=O)Nc2cc(-c3ccccc3)no2)cc1,20µM*,-2%
SMILES,Cruzain noTriton,Cruzain inh Det
COCCN(CCOC)c1nc(C)nc2c1nc(-c1ccccc1)n2CCN1CCCC1,-4%,0%
O=C(O)CCC(=O)c1ccc[nH]1,12%,1%
NC(=S)Nc1nc2ccccc2[nH]c1=O,?,7.9µM*
CS(=O)(=O)c1ccc2nc(NC(=O)Nc3ccc(Cl)c(Cl)c3)sc2c1,10µM*,-8%
COc1ccc(CCNC(=O)c2cc3c(s2)-c2ccccc2OC3)cc1OC,?,-25%
CCCc1nc2ccccc2n1CCOc1ccccc1,0%,-6%
COc1ccc(C)cc1S(=O)(=O)N(CC(=O)Nc1cccc([N+](=O)[O-])c1)c1ccc(C)c(C)c1,32µM*,-6%
Cc1ccc(NC(=O)c2cncc(Br)c2)c([N+](=O)[O-])c1,-7%,-2%
COc1cccc(/C=N/NC(=O)c2cc(-c3cccn3C)n[nH]2)c1,25µM*,1%
COc1cccc(Nc2sc(C(=O)c3ccc(Cl)cc3)c(N)c2C(=O)NCc2ccc(C)cc2)c1,?,0%
Cc1ccnc(SCC(=O)Nc2oc(-c3ccccc3)c(-c3ccccc3)c2C#N)n1,?,-1%
CCc1cccc(NC(=O)CCS(=O)(=O)c2ccc3nc(C)sc3c2)c1,5%,-3%
Cc1ccc2[nH]c(-c3ccccc3)cc(=O)c2c1,-11%,1%
